In PubChem BioAssay (EPA / NIEHS):
Where a structure was tested more than once in an assay, its records may differ in their call. Activity calls are given as the source filed them. How the source made its calls: active means hit-call score of the fitted dose curve at least 0.9, where 1 is the maximum; inactive means score below 0.9.

Assay: CCTE_Shafer_MEA_dev_interburst_interval_mean: CCTE's Neural Network Formation Assay for Mean Interburst Interval, Shafer Lab (AID 2284046)
Description: CCTE_Shafer_MEA_dev assay is conducted using Axion Biosystems 48 well microelectrode array (MEA) plates and Maestro recording system. Each well of the MEA plate contains a grid of 16 microelectrodes embedded in the culture surface. Electrically active cells, such as neurons, can be cultured over the electrodes, and electrical activity in these cells can be recorded extracellularly. The spontaneous firing of neurons is captured from each electrode on a microsecond timescale providing both temporally and spatially precise data. […] The CCTE_Shafer_MEA_dev assay uses primary cultures of rat cortical neurons. Recordings are made on days post-plating 5, 7, 9 and 12. As these cultures mature over time, neural networks develop functional activity and form cohesive networks in which electrical activity can be highly coordinated. CCTE_Shafer_MEA_dev_interburst_interval_mean is 1 of 19 assay components of the CCTE_Shafer_MEA_dev assay. It measures the average time interval between consecutive single-electrode bursts (temporally-clustered groups of action potential firing) during a recording in a microelectrode array (MEA) using Axion Biosystems Maestro 768 channel amplifier with the AxIS adaptive spike detector. The mean inter-burst interval is averaged across the actively bursting electrodes to report a well-mean value. To collapse across multiple recordings made on days post-plating 5, 7, 9 and 12, the trapezoidal area-under-the-curve of the component is calculated.Data from the assay component CCTE_Shafer_MEA_dev_interburst_interval_mean was analyzed into 1 assay endpoint. This assay endpoint, CCTE_Shafer_MEA_dev_interburst_interval_mean, was analyzed in the negative analysis fitting direction relative to DMSO as the negative control and baseline of activity. Using a type of functional reporter, gain or loss-of-signal activity can be used to understand electrical activity.
On the day prior to culture, each well was coated thoroughly with 150 uL of 0.05% polyethyleneimine (PEI, Sigma Cat P3143) in 50 mM HEPES (Sigma Cat H7523) at a pH of 8. The plate was incubated at 37C for one hour. PEI was rinsed out with 500 uL of sterile water three times. Plates were stored at 4C until the day of culture. This culture was plated at a seeding density of 1.5 x 10^5 cells/well on a 48-well MEA plate, prepared as described above. Cells were administered via a 25 uL media/laminin ([…]; Sigma Cat L2020-1MG) drop directly onto the microelectrode array, as adding the cells with the laminin results in better attachment than pre-coating with laminin. After 2 hours, an additional 475 uL of cortical media was added and the cells returned to the incubator. Exposure starts at day 0 of plating and is continued over twelve days of network development until the experiment is terminated. Cells are fed with fresh medium on DIV 5 and 9, following the recordings on those days. The entire volume of media in the well is exchanged and any vehicle or compound treatment is renewed. Complete details are found in OP-NHEERL/ISTD/SBB/TJS/2015-03-r0 (available on request, email shafer.tim@epa.gov). Measurement of the electrical activity is non-invasive, and recordings can be made from the same plate over multiple different days of the culture. In cortical neurons, this allows for the measurement of extracellular action potentials over the period during which networks form in the MEA plate.
For `CN[C@]1(c2ccccc2Cl)CCCCC1=O`, the outcome was “inactive”.
In the case of `CC1(C)C(C=C(Cl)Cl)C1C(=O)O[C@H](C#N)c1cccc(Oc2ccccc2)c1` (stereo not given in full), the AC50 is reported as 8.7 µM (active).
With `CCOP(=O)(OCC)OC(Cl)C(Cl)(Cl)Cl` (stereo not given) the AC50 was 3.57 µM (active).
In the case of `O=C(O)CNCP(=O)(O)O`, the outcome is reported as “inactive”.
With `C/C(=C/C=C/[C@@H](C)C(=O)O)[C@H]1CN[C@H](C(=O)O)[C@H]1CC(=O)O` the AC50 was 0.0322 µM (active) and the outcome was “inactive”.
With `c1ccc2c(c1)cc1ccc3cccc4ccc2c1c34` the outcome was “inactive”.
In the case of `CCOP(=O)(Oc1cnc(C(C)(C)C)nc1)OC(C)C` (stereo not given), the outcome is reported as “inactive”.
With `CCC[CH2][Sn]([CH2]CCC)([CH2]CCC)[O][Sn]([CH2]CCC)([CH2]CCC)[CH2]CCC` the AC50 was 0.0762 µM (active).
In the case of `COP(=O)(OC)SCN1C(=O)c2ccccc2C1=O`, the outcome is reported as “inactive”.
For `CC(C)CCCCCCCOP(=O)(Oc1ccccc1)Oc1ccccc1`, the outcome was “inactive”.
For `C[n+]1ccc(-c2cc[n+](C)cc2)cc1`, the AC50 was 1.16 µM (active).
In the case of `c1ccc2cc3c(cc2c1)-c1cccc2cccc-3c12`, the outcome is reported as “inactive”.
For `C[C@H](N)Cc1ccccc1`, the outcome was “inactive”.
With `Cc1ccc(OP(=O)(Oc2ccc(C)cc2)Oc2ccc(C)cc2)cc1` (tested in a mixture with another compound) the outcome was “inactive”.
In the case of `CCOP(=O)(O)OCC` (tested in a mixture with another compound), the outcome is reported as “inactive”.
With `CCCCC(CC)COC(=O)c1cc(Br)c(Br)c(Br)c1Br` (stereo not given) the AC50 was 16.8 µM (active).
With `CC(=O)[O-].[Tl+]` the outcome was “inactive”.
In the case of `O.O.O.O.O.[Cd+2].[Cd+2].[Cl-].[Cl-].[Cl-].[Cl-]`, the AC50 is reported as 0.863 µM (active).
With `CCOP(=O)(OCC)SCSC(C)(C)C` the outcome was “inactive”.
In the case of `CP(=O)(O)CC[C@H](N)C(=O)O`, the outcome is reported as “inactive”.
For `Brc1ccc(Oc2ccc(Br)cc2Br)c(Br)c1`, the outcome was “inactive”.
With `CC1CCCC1.[C-]#[O+].[C-]#[O+].[C-]#[O+].[Mn]` the outcome was “inactive”.
In the case of `CNC(=N[N+](=O)[O-])NCC1CCOC1` (stereo not given), the outcome is reported as “inactive”.
In the case of `CP(=O)(O)CCC(N)C(=O)O` (stereo not given), the outcome is reported as “inactive”.
With `CCC1(c2ccccc2)C(=O)NC(=O)NC1=O` the outcome was “inactive”.
In the case of `[CH3][Sn]([CH3])[CH3]`, the AC50 is reported as 2.36 µM (active).
In the case of `C[n+]1ccc(-c2ccccc2)cc1`, the outcome is reported as “inactive”.
With `CC1(C)[C@H](C=C(Cl)Cl)[C@@H]1C(=O)O[C@@H](C#N)c1cccc(Oc2ccccc2)c1` the outcome was “inactive”.
With `O=[As]O` the AC50 was 1.69 µM (active).
For `Cn1nc(C(F)(F)F)c(CS(=O)(=O)C2=NOC(C)(C)C2)c1OC(F)F`, the outcome was “inactive”.
With `[Cd+2].[Cl-].[Cl-]` the AC50 was 0.46 µM (active).
For `Brc1ccc(Oc2cc(Br)c(Br)cc2Br)c(Br)c1`, the outcome was “inactive”.
With `[CH3][Hg][Cl]` the AC50 was 0.34 µM (active).
With `CC1(C)C(C=C(Cl)c2ccc(Cl)cc2)C1C(=O)OC(C#N)c1ccc(F)c(Oc2ccccc2)c1` (stereo not given) the AC50 was 13.6 µM (active).
In the case of `CC(=O)[O-].CC(=O)[O-].O.O.O.[Pb+2]`, the outcome is reported as “inactive”.
With `CC1(C)[C@H](C(=O)O[C@H](C#N)c2cccc(Oc3ccccc3)c2)[C@@H]1C=C(Br)Br` the outcome was “inactive”.
In the case of `CC1(C)[C@H](C=C(Cl)Cl)[C@H]1C(=O)OCc1c(F)c(F)cc(F)c1F`, the AC50 is reported as 13.9 µM (active).
For `CCOP(=S)(OCC)SCS(=O)C(C)(C)C` (stereo not given), the outcome was “inactive”.
In the case of `NCCc1cc(O)c(O)cc1O`, the outcome is reported as “inactive”.
